We go through twelve compounds from PubChem BioAssay (NCATS).

The nature of assay [1]: NS1 protein of Zika virus - qHTS assay to identify small molecule inhibitors in human HEK 293 cells (AID 1347053). Also: series mostly up to about 46 µM; nearly all actives have a fitted effect of over 55% in size. Summed up: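 HEK 293; 20 h pre-culture, 37 C/5% CO2; cpd 1 h pre-infection; ZIKV MR766, MOI = 0.5, 24 h, 37 C; TR-FRET NS1 readout (two anti-NS1 Abs); norm. to no-virus vs infected.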
(In general: Quantitative high-throughput screening tests each substance at several concentrations.)

Assay [2] in a line: qHTS of pediatric cancer cell lines to identify multiple opportunities for drug repurposing: Primary screen for TC32 cells (AID 1347089). Also: nearly all actives have a fitted effect of over 60% in size. The gist of the method: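 qHTS, TC32, 48 h drug treatment, CellTiter-Glo luminescence as a proxy for metabolically active cells; primary top concentration 46 µM (MIPE 11-pt, NPC 8-pt); confirmatory 11-pt.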
Assay [3] in a line: qHTS of pediatric cancer cell lines to identify multiple opportunities for drug repurposing: Primary screen for DAOY cells (AID 1347090). Also: series mostly up to about 46 µM; nearly all actives have a fitted effect of over 55% in size. Summed up: (§1)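 Cell viability, CellTiter-Glo luminescence; 500-1,000 cells/well, 8- or 11-point titration, 48 h compound exposure at 37 degrees C, 5% CO2. Controls: DMSO neutral, bortezomib 2.3 µM final as positive.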
Assay [4] in a line: qHTS of pediatric cancer cell lines to identify multiple opportunities for drug repurposing: Primary screen for SJ-GBM2 cells (AID 1347091). Also: potency is read from the fitted curve at half-maximal effect. Summed up:
as §1

Assay [5] in a line: qHTS of pediatric cancer cell lines to identify multiple opportunities for drug repurposing: Primary screen for A673 cells (AID 1347092). Also: nearly all actives have a fitted effect of over 45% in size. Summed up:
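Luminescence from CellTiter-Glo, taken after 15 min at room temperature, served as the proxy for metabolically active cells following 48 h treatment. Both potency and efficacy were taken from curves fitted to the titration data.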

A short description of assay [6]: qHTS of pediatric cancer cell lines to identify multiple opportunities for drug repurposing: Primary screen for SK-N-MC cells (AID 1347093). Also: series mostly up to about 46 µM. Summed up: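 Metabolically active cells were quantified by ATP-dependent luminescence (CellTiter-Glo, 15 min at room temperature) following 48 h treatment. Cells had been plated at 500-1,000 per well and settled for 5 h beforehand.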

The nature of assay [7]: qHTS of pediatric cancer cell lines to identify multiple opportunities for drug repurposing: Primary screen for BT-37 cells (AID 1347094). Also: potency is read from the fitted curve at half-maximal effect. The gist of the method: (§2)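 Quantitative HTS format: each compound titrated (MIPE 11 points from 0.78 nM, NPC 8 points from 0.59 nM) onto cells plated 5 hours earlier. After 48 h at 37 degrees C, CellTiter-Glo luminescence was recorded.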

Assay [8] is described as follows: qHTS of pediatric cancer cell lines to identify multiple opportunities for drug repurposing: Primary screen for NB-EBc1 cells (AID 1347095). Also: potency is read from the fitted curve at half-maximal effect. The gist of the method:
as §2

The nature of assay [9]: qHTS of pediatric cancer cell lines to identify multiple opportunities for drug repurposing: Primary screen for U-2 OS cells (AID 1347096). Also: nearly all actives have a fitted effect of over 50% in size. Summed up:
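Cells (500-1,000/well) rested 5 h, then received compounds for 48 h; metabolically active cells were measured by CellTiter-Glo luminescence. Final concentrations spanned up to 46 µM (MIPE, 11-point) or 0.59 nM-46 µM (NPC, 8-point) in primary screens, 11-point in follow-ups.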

Assay [10] addresses Atrial natriuretic peptide receptor 1 (Homo sapiens) (UniProt P16066). In words: Natriuretic polypeptide receptor (hNpr1) antagonism - Pilot screen (AID 1347049; calls by dose curve;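 also: agonist-evoked cGMP luminescence read 20 min after hNppA addition; series mostly up to about 58 µM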). The gist of the method:
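Readout is cGMP-driven firefly luciferase luminescence in HEK293 cells carrying hNpr1 and a PDE5-domain GloSensor, read before and 20 min after 0.1 nM hNppA stimulation. Cells had 2% substrate reagent for 2 h and test compound for 30 min.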

The target of assay [11] is Atrial natriuretic peptide receptor 2 (Homo sapiens) (UniProt P20594). The experiment in a line: Natriuretic polypeptide receptor (hNpr2) antagonism - Pilot subtype selectivity assay (AID 1347050; calls by dose curve). The gist of the method: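 Pilot selectivity screen against hNpr2: HEK293 cGMP-sensor cells are treated with LOPAC1280 compounds, then with hNppC peptide at 1 nM final. The cGMP-driven luminescence change over 20 min at room temperature is the read-out.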

The target of assay [12] is Parathyroid hormone/parathyroid hormone-related peptide receptor (Homo sapiens) (UniProt Q03431). In words: qHTS for PTHR1 Agonists: Optimization Screen against the NCGC LOPAC library (AID 1347079).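 Also: GloSensor cAMP luminescence in HEK-293 GP2 cells expressing human PTHR1 with IBMX.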 Summed up:
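Compounds were tested across a qHTS titration. PTHR1-expressing GP2 cells report cAMP rises via GloSensor luminescence after 1 hr compound exposure at 37C with IBMX present.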

Assay [13] is described as follows: P-glycoprotein substrates identified in KB-8-5-11 adenocarcinoma cell line, qHTS therapeutic library screen (AID 1346987). Also: potency is read from the fitted curve at half-maximal effect; nearly all actives have a fitted effect of over 65% in size. Summed up: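 KB-8-5-11: colchicine-selected sub-line of KB-3-1 over-expressing P-gp; assay medium lacked colchicine. 72 h drug exposure at 37 degree C, CellTiter-Glo.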

Structures are written as SMILES. Records with an inconclusive call do not appear. The source made the active and inactive calls. Unless noted, calls follow the shape of the dose curve; as a rule, active = well fitted curve in the direction sought with a large enough effect; inconclusive = small, poorly fitted or top-dose-only effect, or another doubt; inactive = no such curve, though single readings can be large; an effect the other way counts as inactive or inconclusive.

Sequence of Atrial natriuretic peptide receptor 2 (Homo sapiens) (P20594 whole entry, looked up): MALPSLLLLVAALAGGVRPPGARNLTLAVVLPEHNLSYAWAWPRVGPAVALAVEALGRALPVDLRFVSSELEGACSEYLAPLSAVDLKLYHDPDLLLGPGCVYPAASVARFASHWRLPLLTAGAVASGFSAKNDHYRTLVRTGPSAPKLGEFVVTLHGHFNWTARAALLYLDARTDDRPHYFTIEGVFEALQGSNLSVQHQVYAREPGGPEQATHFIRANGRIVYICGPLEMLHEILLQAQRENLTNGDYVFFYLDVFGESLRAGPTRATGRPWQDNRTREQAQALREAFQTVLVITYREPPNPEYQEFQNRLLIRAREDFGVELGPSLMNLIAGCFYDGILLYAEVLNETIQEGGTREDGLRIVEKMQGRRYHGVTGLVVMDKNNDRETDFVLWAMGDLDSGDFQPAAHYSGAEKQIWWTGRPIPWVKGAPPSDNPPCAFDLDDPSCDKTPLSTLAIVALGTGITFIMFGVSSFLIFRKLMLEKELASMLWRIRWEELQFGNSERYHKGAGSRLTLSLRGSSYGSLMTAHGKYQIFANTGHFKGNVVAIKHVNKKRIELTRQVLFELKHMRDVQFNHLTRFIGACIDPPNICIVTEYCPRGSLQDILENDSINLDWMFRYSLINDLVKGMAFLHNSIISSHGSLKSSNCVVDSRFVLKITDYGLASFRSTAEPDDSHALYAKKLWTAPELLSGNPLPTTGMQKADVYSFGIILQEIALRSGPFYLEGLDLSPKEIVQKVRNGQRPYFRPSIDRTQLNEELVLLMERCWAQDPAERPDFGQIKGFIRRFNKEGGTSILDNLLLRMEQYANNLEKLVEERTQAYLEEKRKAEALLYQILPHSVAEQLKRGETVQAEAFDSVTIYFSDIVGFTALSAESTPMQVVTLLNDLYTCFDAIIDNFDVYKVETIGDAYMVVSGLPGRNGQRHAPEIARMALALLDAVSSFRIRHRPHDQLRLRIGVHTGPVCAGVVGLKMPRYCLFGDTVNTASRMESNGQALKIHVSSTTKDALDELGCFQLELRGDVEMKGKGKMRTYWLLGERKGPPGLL
Sequence of Parathyroid hormone/parathyroid hormone-related peptide receptor (Homo sapiens) (Q03431 whole entry, looked up): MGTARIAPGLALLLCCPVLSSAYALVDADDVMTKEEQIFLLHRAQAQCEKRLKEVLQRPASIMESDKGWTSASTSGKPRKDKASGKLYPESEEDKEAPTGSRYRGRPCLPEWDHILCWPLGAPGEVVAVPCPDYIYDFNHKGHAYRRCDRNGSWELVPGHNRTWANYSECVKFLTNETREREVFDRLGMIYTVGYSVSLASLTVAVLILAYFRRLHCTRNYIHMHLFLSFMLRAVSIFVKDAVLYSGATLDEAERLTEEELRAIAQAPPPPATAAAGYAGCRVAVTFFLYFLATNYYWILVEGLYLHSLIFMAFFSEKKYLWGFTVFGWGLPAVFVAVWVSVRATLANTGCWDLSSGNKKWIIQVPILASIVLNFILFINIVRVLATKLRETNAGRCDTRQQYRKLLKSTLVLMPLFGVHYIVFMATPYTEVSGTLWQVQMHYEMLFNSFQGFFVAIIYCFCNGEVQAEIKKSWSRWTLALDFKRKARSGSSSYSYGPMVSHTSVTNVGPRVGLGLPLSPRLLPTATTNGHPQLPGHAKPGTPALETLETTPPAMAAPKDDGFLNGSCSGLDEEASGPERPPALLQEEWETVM
Sequence of Atrial natriuretic peptide receptor 1 (Homo sapiens) (P16066 whole entry, looked up): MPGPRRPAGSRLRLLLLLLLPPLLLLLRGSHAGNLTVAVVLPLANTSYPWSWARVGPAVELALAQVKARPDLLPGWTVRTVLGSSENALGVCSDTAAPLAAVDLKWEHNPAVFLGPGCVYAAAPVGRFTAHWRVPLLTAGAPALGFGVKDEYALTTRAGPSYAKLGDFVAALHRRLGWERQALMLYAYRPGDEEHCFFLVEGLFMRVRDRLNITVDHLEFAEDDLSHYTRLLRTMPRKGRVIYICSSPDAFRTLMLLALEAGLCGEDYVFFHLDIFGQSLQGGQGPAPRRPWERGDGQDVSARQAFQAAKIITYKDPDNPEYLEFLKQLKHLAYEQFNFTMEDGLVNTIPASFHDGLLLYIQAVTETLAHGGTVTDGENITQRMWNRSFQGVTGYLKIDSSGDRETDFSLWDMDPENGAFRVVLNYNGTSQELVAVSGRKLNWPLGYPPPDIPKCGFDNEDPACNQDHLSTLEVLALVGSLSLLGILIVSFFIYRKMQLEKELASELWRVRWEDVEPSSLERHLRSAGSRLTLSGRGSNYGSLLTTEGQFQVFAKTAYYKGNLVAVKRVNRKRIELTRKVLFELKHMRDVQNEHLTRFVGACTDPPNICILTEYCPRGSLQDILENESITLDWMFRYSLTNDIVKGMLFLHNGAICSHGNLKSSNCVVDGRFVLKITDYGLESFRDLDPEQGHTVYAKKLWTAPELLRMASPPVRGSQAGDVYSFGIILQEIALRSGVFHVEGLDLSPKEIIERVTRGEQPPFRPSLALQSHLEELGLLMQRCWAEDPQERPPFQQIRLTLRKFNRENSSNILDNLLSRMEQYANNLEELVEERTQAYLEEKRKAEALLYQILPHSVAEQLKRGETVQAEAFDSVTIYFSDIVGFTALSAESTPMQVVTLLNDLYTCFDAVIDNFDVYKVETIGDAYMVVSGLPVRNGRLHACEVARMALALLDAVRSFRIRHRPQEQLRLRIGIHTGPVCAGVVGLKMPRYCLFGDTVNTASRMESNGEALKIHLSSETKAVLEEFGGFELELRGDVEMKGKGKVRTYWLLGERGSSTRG

For `Cc1c(F)c(N2CCNC(C)C2)cc2c1c(=O)c(C(=O)O)cn2C1CC1` (stereo not given), the Potency entry in [1], in assay [2], in assay [3], in assay [4], in [5] and in assay [6] was “inactive” throughout. The Potency entry in assay [7], in assay [8] and in [9] was “inactive” in each case.
In the case of `COc1cc(NS(C)(=O)=O)ccc1Nc1c2ccccc2nc2ccccc12`, the compound was called inactive in [10], in assay [11] and in [12].
With `COc1ccc(CCN2CCC(Nc3nc4ccccc4n3Cc3ccc(F)cc3)CC2)cc1`, the Potency in assay [13] is 20.6 µM (active); in assay [7], 30.9 µM (active).
Turning to `CCOC(=O)/C=C(C)/C=C/C=C(C)/C=C/c1c(C)cc(OC)c(C)c1C`, the Potency result in assay [1], in [2], in assay [3], in assay [4], in assay [5] and in [7] was “inactive” throughout. Further, the Potency entry in assay [8] and in assay [9] was “inactive” each time.
Regarding `Nc1nc2ncc(CNc3ccc(C(=O)N[C@@H](CCC(=O)O)C(=O)O)cc3)nc2c(=O)[nH]1`, the Potency entry in assay [1], in [2], in assay [3], in assay [4], in [5] and in [6] was “inactive” each time. For the same compound, the Potency entry in assay [7], in [8] and in assay [9] was “inactive” throughout.
Regarding `Cc1c(C)n(CCN(C)C)c2ccc(C(=O)OCCN(C)C)cc12`, the Potency result in assay [1], in assay [2], in [3], in [4], in [7] and in assay [8] was “inactive” in each case. In assay [9], the Potency entry is “inactive”.
Regarding `O=C(Nc1ccc(Oc2ccc(Cl)cc2)c(Cl)c1)c1cc(I)cc(I)c1O`, the Potency result in assay [1], in [2], in assay [3] and in assay [9] was “inactive” throughout. The Potency was 15 µM (active) in assay [4] and 26.6 µM (active) in assay [8].
`O=C1OC(c2ccc(O)cc2)(c2ccc(O)cc2)c2ccccc21`: the Potency entry in assay [1], in assay [2], in assay [3], in assay [4], in [6] and in assay [7] was “inactive” in each case. In addition, the Potency entry in [8] and in assay [9] was “inactive” in each case.
On to `N[C@@H](CCC(=O)N[C@@H](CS)C(=O)NCC(=O)O)C(=O)O`, for which the Potency entry in [1], in [2], in [3], in [4], in [5] and in [6] was “inactive” in each case. The Potency entry in assay [8] and in assay [9] was “inactive” throughout.
For `NCCCC[C@H](N[C@@H](CCc1ccccc1)C(=O)O)C(=O)N1CCC[C@H]1C(=O)O`, the Potency result in assay [1], in assay [2], in assay [3], in assay [4], in [5] and in assay [6] was “inactive” in each case. For the same compound, the Potency result in assay [8] and in assay [9] was “inactive” in each case.
Turning to `CC1=C(C(=O)O)N2C(=O)[C@@H](NC(=O)[C@H](N)c3ccc(O)cc3)[C@H]2SC1`, the Potency entry in [1], in assay [2], in [3], in assay [4], in [5] and in assay [7] was “inactive” each time. Besides, the Potency entry in [8] and in assay [9] was “inactive” each time.
Take `CCCC(=O)Nc1ccc(OCC(O)CNC(C)C)c(C(C)=O)c1` (stereo not given): the Potency result in assay [1], in assay [2], in assay [3], in assay [4], in assay [5] and in assay [6] was “inactive” throughout. Also, the Potency entry in assay [7], in assay [8] and in assay [9] was “inactive” each time.
